# Results: the supplement of paper PMC10849652
# Targets with a hit are over-represented here; the source holds about 7,900 in all. About 0.6% of all pairs of compound and target were hits. Values without a mark were called inactive.
# Tests used:
# Experiment in all cases: log2 fold change, soluble protein after heating vs DMSO (PISA); higher = thermal stabilisation; K562 cells, 10 uM, 30 min; active = over 0.2 and 3.5 SD of the protein, either way, in both replicates (recomputed)
# erlotinib = compound: C#Cc1cccc(Nc2ncnc3cc(OCCOC)c(OCCOC)cc23)c1 [erlotinib]
# Procedure, shortened: (§1)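 Soluble protein was quantified by TMTpro 16plex LC-MS/MS after channel sums were equalised. It was obtained as the supernatant after 21,000xg for 90 min from pooled aliquots of K562 cells (2×10^6 cells/mL, 10 μM compound, 30 min) heated for 3 min across 48°C-58°C and extracted in PBS with 0.5% NP-40 at 4°C. Thermal stability values are relative to control samples and come from duplicates. They are given as log2 fold changes.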
# [1] = compound: C/C(=N\NC(=O)C1=CC(=CC=C1)S(=O)(=O)N2CCOCC2)/C3=C(C=CC(=C3)Cl)O
# Procedure, shortened: as §1
# [2] = compound: C1=CC(=C(C=C1Cl)C2=NC3=NC=CN=C3C(=N2)NC4=CC=NC=C4)F
# Procedure, shortened: as §1
# [3] = compound: C1=CC(=CC=C1C2=NC3=C(N2)C=C(C=C3)C(=O)N)OC4=CC=C(C=C4)Cl
# Procedure, shortened: as §1
# [4] = compound: C1=CC2=C(C=CC(=C2)/C=C\3/C(=O)NC(=NCC4=CC=CS4)S3)N=C1
# Procedure, shortened: as §1
# [5] = compound: C1=CC2=NC=CN=C2C=C1/C=C/3\C(=O)NC(=O)S3
# Procedure, shortened: as §1
# [6] = compound: C1=CC=C(C=C1)C2=NC(=C(N2)C3=CC=NC=C3)C4=CC(=C(C=C4)Cl)O
# Procedure, shortened: as §1
# [7] = compound: C1=CC=C2C(=C1)C3=NNC4=CC=CC(=C43)C2=O
# Procedure, shortened: as §1
# [8] = compound: C1CCN(C1)C(=O)NC2=CC=CC(=C2)NC3=NC=C(C(=N3)NCCC4=CN=CN4)Br
# Procedure, shortened: as §1
# [9] = compound: C1CN(CCC1(CC2=CC=C(C=C2)Cl)N)C3=NC=NC4=C3C=CN4
# Procedure, shortened: as §1
# IRAK-1-4 Inhibitor I = compound: C1COCCN1CCN2C3=CC=CC=C3N=C2NC(=O)C4=CC(=CC=C4)[N+](=O)[O-] [IRAK-1-4 Inhibitor I]
# Procedure, shortened: as §1
# ibrutinib = compound: C=CC(=O)N1CCC[C@@H](n2nc(-c3ccc(Oc4ccccc4)cc3)c3c(N)ncnc32)C1 [ibrutinib]
# Procedure, shortened: as §1
# [10] = compound: CC(=O)c1cnc2ccc(-c3cc(Cl)c(O)c(Cl)c3)nc2c1N[C@H]1CC[C@H](CN(C)C)CC1
# Procedure, shortened: as §1
# ralimetinib = compound: CC(C)(C)Cn1c(N)nc2ccc(-c3[nH]c(C(C)(C)C)nc3-c3ccc(F)cc3)nc21 [ralimetinib]
# Procedure, shortened: as §1
# [11] = compound: CC(C)(O)CC(=O)NCCn1ccc2ncnc(Nc3ccc(Oc4cccc(C(F)(F)F)c4)c(Cl)c3)c21
# Procedure, shortened: as §1
# [12] = compound: CC(C)C1=C2N=C(C=C(N2N=C1)NCC3=CC=CC=C3)NCCCCCCN
# Procedure, shortened: as §1
# [13] = compound: CC(C)C[C@@H](C=O)NC(=O)[C@H](CC(C)C)NC(=O)[C@H](CC(C)C)NC(=O)OCc1ccccc1
# Procedure, shortened: as §1
# pinometostat = compound: CC(C)N(C[C@H]1O[C@@H](n2cnc3c(N)ncnc32)[C@H](O)[C@@H]1O)[C@H]1C[C@@H](CCc2nc3cc(C(C)(C)C)ccc3[nH]2)C1 [pinometostat]
# Procedure, shortened: as §1
# [14] = compound: CC1=C(C(CC(=O)N1)C2=CC=C(C=C2)C(F)(F)F)C(=O)NC3=C(C=C4C(=C3)C=NN4)F
# Procedure, shortened: as §1
# [15] = compound: CC1=C(C2=C(C=C1)C(=O)C3=CC=CC=C3N2CCCN)C
# Procedure, shortened: as §1
# Chain of UniProt O75208 (O75208 whole entry, looked up): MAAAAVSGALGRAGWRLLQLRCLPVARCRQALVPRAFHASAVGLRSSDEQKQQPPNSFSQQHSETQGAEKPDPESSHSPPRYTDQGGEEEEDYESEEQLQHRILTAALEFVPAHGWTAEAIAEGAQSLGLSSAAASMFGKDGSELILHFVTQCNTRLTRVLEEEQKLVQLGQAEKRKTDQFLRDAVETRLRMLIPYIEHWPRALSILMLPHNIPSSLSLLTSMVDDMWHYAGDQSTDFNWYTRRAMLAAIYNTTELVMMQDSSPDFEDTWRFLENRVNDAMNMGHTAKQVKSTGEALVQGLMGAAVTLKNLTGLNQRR
# Chain of UniProt Q8N4S0 (Q8N4S0 whole entry, looked up): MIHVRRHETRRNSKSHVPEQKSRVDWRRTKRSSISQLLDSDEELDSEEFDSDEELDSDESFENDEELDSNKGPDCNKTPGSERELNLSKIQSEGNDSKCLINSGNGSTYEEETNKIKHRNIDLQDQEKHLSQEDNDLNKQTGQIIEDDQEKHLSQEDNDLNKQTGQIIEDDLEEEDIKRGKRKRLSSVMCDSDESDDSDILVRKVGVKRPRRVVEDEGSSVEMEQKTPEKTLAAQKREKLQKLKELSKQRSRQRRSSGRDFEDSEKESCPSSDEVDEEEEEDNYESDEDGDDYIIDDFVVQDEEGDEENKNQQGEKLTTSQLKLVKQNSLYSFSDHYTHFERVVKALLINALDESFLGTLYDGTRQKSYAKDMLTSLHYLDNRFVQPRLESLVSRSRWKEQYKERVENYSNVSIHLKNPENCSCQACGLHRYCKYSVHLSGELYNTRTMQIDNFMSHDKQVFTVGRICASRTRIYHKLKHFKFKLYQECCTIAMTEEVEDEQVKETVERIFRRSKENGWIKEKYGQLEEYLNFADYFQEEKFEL
# Chain of UniProt Q53ET0 (Q53ET0 whole entry, looked up): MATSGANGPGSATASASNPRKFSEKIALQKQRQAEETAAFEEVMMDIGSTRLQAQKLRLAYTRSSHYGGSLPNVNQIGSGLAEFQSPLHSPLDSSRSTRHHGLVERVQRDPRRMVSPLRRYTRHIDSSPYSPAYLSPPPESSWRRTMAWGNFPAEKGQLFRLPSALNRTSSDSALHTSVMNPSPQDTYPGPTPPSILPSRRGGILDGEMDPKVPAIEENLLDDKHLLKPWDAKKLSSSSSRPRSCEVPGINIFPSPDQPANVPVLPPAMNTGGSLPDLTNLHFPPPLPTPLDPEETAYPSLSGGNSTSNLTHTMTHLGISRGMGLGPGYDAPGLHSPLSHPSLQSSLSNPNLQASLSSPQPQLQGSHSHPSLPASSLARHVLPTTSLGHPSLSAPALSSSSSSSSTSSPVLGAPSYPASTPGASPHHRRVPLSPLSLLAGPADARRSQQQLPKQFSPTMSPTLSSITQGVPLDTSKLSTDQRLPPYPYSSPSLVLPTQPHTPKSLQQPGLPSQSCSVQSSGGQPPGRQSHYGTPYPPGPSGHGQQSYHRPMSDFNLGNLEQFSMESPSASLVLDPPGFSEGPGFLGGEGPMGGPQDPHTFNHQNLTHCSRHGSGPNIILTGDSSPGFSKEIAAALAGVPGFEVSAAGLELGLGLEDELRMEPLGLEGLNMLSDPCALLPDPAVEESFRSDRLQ
# Chain of UniProt Q86X83 (Q86X83 whole entry, looked up): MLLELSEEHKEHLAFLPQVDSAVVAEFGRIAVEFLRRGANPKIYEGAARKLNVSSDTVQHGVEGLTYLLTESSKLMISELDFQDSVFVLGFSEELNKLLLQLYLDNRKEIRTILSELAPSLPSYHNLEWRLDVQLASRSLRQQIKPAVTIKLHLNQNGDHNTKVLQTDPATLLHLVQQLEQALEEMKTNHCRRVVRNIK
# Chain of UniProt Q8IWX8 (Q8IWX8 whole entry, looked up): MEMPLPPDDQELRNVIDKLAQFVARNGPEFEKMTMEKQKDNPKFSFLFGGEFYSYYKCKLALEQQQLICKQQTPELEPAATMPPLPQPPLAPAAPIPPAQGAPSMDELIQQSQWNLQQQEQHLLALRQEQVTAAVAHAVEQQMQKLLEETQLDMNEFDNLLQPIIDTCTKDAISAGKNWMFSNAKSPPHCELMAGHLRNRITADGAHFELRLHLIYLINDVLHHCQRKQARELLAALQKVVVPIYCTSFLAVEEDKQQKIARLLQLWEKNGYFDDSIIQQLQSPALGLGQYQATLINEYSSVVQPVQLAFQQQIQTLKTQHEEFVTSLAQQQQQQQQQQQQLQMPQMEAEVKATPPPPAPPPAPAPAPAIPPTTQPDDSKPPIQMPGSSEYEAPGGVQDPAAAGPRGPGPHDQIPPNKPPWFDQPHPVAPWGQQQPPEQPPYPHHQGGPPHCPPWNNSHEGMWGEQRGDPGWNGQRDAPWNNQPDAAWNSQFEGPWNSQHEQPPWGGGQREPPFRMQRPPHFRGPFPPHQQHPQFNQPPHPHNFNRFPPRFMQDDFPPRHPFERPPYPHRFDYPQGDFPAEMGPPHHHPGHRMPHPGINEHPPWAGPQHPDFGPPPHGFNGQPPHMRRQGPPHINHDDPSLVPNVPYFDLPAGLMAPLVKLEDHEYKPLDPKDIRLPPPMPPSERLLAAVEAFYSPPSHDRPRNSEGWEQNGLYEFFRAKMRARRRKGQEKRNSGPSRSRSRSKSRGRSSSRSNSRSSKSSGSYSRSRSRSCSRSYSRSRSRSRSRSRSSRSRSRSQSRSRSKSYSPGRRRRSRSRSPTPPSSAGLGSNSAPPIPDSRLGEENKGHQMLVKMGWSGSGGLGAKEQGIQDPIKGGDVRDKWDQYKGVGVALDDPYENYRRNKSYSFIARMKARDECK
# Chain of UniProt A5YKK6 (A5YKK6 whole entry, looked up): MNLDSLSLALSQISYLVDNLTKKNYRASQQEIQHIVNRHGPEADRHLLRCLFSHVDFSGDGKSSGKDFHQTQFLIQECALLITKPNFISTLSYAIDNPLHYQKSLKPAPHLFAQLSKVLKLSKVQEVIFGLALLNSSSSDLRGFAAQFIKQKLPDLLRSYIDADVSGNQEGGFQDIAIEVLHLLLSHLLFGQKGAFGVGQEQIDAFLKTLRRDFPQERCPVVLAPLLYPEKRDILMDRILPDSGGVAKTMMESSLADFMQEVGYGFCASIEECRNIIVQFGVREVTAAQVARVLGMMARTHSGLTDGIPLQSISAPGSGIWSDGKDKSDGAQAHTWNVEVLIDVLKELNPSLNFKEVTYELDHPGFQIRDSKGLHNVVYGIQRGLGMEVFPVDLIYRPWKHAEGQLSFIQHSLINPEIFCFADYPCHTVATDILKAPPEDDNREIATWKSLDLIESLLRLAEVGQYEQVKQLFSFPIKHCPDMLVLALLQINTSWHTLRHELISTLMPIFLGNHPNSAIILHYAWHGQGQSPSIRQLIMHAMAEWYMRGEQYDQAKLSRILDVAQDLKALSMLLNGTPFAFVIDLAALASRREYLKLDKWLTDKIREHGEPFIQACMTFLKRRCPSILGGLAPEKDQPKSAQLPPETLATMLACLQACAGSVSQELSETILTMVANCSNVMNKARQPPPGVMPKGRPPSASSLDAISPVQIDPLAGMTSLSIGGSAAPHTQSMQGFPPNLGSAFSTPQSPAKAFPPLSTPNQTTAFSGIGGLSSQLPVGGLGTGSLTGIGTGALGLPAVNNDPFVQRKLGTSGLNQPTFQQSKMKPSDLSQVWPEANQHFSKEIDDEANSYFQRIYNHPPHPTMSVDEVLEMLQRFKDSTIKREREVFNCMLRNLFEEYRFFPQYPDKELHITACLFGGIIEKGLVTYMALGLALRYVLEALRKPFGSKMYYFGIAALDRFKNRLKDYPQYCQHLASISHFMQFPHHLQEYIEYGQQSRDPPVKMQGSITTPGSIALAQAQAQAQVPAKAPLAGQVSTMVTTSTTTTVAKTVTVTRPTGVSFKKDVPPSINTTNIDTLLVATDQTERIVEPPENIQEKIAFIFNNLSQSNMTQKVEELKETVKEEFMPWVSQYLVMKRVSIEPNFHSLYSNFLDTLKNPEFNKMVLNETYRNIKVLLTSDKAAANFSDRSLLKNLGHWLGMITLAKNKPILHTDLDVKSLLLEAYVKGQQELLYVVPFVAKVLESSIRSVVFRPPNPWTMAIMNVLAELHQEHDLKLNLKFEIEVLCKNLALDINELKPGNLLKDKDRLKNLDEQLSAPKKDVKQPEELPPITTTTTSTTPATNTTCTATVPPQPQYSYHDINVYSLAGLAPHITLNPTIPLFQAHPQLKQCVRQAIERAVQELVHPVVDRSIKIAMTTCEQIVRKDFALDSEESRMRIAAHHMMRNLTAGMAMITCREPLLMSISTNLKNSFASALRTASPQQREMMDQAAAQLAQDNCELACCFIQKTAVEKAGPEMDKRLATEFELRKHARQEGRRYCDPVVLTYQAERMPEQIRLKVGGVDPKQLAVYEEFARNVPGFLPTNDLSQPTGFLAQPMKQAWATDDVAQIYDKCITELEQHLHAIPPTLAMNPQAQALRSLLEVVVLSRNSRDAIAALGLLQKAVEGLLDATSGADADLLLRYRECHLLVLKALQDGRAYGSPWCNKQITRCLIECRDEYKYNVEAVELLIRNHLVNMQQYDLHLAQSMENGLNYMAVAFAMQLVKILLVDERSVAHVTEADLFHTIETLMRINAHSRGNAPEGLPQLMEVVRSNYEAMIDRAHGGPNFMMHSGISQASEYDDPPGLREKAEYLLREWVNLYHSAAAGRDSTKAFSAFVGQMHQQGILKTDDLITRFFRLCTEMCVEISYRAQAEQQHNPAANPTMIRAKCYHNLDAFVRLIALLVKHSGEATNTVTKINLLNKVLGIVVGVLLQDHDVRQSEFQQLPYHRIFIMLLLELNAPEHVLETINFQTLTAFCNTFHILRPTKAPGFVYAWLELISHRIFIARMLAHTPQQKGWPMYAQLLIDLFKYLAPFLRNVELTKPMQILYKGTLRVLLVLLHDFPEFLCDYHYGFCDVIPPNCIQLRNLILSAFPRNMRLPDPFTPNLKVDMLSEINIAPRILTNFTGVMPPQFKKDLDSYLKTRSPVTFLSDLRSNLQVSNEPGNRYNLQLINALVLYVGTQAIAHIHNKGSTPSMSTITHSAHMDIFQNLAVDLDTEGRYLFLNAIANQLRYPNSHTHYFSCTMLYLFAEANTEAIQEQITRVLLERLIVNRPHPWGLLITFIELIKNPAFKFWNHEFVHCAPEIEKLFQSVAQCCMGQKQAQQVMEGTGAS
Target,log2 fold change (erlotinib),log2 fold change [1],log2 fold change [2],log2 fold change [3],log2 fold change [4],log2 fold change [5],log2 fold change [6],log2 fold change [7],log2 fold change [8],log2 fold change [9],log2 fold change (IRAK-1-4 Inhibitor I),log2 fold change (ibrutinib),log2 fold change [10],log2 fold change (ralimetinib),log2 fold change [11],log2 fold change [12],log2 fold change [13],log2 fold change (pinometostat),log2 fold change [14],log2 fold change [15]
CDC42EP1 (UniProt Q00587),0.09,0.063,0.006,0.115,0.136,-0.011,-0.005,-0.086,-0.133,-0.001,0.097,0.086,-0.527 (active),0.076,-0.104,-0.43 (active),-0.009,-0.043,-0.054,-0.055
CNOT7 (UniProt Q9UIV1),0.025,-0.002,-0.059,0.018,0.194,-0.044,0.128,0.048,-0.003,0.016,-0.039,0.022,-0.013,-0.016,-0.021,-0.002,0.079,0.066,-0.039,0.033
CAMKK2 (UniProt Q96RR4),-0.091,-0.047,-0.026,-0.232,-0.059,-0.081,-0.122,-0.037,-0.19,0.23,-0.05,-0.069,0.131,-0.117,0.002,0.069,-0.052,0.142,0.039,-0.025
COQ9 (UniProt O75208),0.035,0.082,0.006,0.016,0.034,0.056,0.012,0.008,-0.018,-0.001,0.005,0.03,-0.007,-0.055,0.085,-0.092,-0.024,-0.062,0.019,0.043
CHCHD2 (UniProt Q9Y6H1),-0.083,0.107,0.092,0.049,0.028,0.032,-0.028,0.098,0.003,-0.001,0.009,0.067,0.022,-0.035,-0.017,0.095,-0.071,-0.068,0.144,-0.004
CAD (UniProt P27708),-0.083,0.042,-0.014,-0.003,0.125,-0.011,0.057,-0.063,0.013,0.046,-0.064,0.008,-0.402 (active),-0.06,-0.168,0.029,0.021,0.028,0.03,0.272 (active)
CNOT1 (UniProt A5YKK6),0.013,0.102,-0.003,-0.007,0.035,0.001,0.014,-0.004,-0.009,-0.008,-0.07,-0.024,-0.029,0.028,-0.063,-0.101,0.039,0.027,0.009,0.063
CPT2 (UniProt P23786),-0.096,-0.087,0.068,0.636,0.07,0.076,0.163,0.066,0.004,0.23,0.101,0.095,0.201,-0.079,-0.704 (active),-0.488,0.16,-0.145,-0.051,0.256
CHMP4C (UniProt Q96CF2),0.036,0.06,0.476 (active),-0.025,0.054,0.134,-0.064,-0.043,0.058,0.034,0.097,-0.022,-0.028,-0.087,-0.018,-0.099,0.039,-0.095,0.021,-0.019
COMMD2 (UniProt Q86X83),0.114,0.049,-0.053,0.085,0.091,-0.02,-0.017,0.058,0.071,-0.119,-0.009,-0.038,-0.119,-0.023,-0.179,-0.271,0.007,0.037,0.008,0.01
CHEK1 (UniProt O14757),0.03,0.047,0.029,0.012,0.246,0,-0.026,-0.099,-0.303 (active),-0.089,-0.018,-0.014,0,-0.076,-0.055,0.003,0.056,0.018,0.017,-0.029
CRTC2 (UniProt Q53ET0),0.194,0.151,0.039,0.035,0.093,0.073,-0.129,-0.14,-0.233,0.08,-0.024,-0.048,-0.151,0,-0.053,-0.058,-0.032,0.01,0.113,0.101
CERS2 (UniProt Q96G23),0.032,0.001,0.013,0.007,0.004,0.033,0.01,-0.025,0.074,0.087,0.06,-0.013,0.125,-0.026,-0.176,-0.425 (active),0.034,0.042,0.003,-0.04
CHERP (UniProt Q8IWX8),0.083,0.065,0.014,0.053,-0.03,0.09,0.026,-0.036,-0.084,-0.113,-0.091,-0.069,-0.317 (active),0.013,-0.074,-0.097,0.048,0.021,0.122,-0.079
CCDC82 (UniProt Q8N4S0),-0.08,0.035,0.011,-0.026,-0.01,0.046,-0.022,-0.092,-0.004,0.022,-0.041,0.022,-0.07,-0.023,0.012,0,0.028,-0.019,0.108,-0.65 (active)
CRKL (UniProt P46109),-0.012,-0.002,0.014,-0.02,0.047,0.006,-0.069,-0.017,0.017,0.026,0.035,-0.102,-1.24 (active),-0.054,-0.004,0.042,0.057,-0.022,0.042,-0.008
